Inconclusive results are not listed. The source made the active and inactive calls. Unless noted, the call rests on the fitted dose curve; in most records, active means well fitted curve in the direction sought with a large enough effect; inconclusive means small, poorly fitted or top-dose-only effect, or another doubt; inactive means no such curve, though single readings can be large; an effect the other way counts as inactive or inconclusive.
How the values were obtained:
[1] = NS1 protein of Zika virus - qHTS assay to identify small molecule inhibitors in human HEK 293 cells (AID 1347053); further: series mostly up to about 46 µM; nearly all actives have a fitted effect of over 55% in size
Method in brief: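 HEK 293 cells pretreated with compound for 1 h, then infected with ZIKV MR766 (MOI 0.5) for 24 h at 37 C. NS1 detected by TR-FRET with two anti-NS1 antibodies; normalized to uninfected (0%) and infected (100%) wells.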

[2] = target: T1, Tyrosine-protein phosphatase non-receptor type substrate 1 (Homo sapiens) + Leukocyte surface antigen CD47 (Homo sapiens) (UniProt P78324+Q08722); assay: CD47-SIRPalpha protein protein interaction - LANCE assay qHTS validation (AID 1347057; active means well fitted curve in the direction sought with a large enough effect in the signal ratio, with a control signal flat, not every such curve was filed as active; the % refers to the signal ratio; further: series mostly up to about 38 µM)
T1 sequence (P78324 whole entry, looked up): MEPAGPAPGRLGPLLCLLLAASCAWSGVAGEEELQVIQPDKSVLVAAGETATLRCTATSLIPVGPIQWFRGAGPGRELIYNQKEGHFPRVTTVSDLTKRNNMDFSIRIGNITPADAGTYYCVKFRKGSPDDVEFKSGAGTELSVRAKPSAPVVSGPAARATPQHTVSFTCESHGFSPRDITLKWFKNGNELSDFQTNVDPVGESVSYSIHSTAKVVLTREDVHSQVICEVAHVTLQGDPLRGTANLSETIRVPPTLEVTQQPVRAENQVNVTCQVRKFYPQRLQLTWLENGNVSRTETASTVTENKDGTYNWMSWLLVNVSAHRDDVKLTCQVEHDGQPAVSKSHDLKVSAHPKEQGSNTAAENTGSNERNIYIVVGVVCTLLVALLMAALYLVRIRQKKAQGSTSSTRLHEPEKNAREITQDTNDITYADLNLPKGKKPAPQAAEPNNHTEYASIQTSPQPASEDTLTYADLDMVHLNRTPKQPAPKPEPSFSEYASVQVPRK
T1 sequence (Q08722 whole entry, looked up): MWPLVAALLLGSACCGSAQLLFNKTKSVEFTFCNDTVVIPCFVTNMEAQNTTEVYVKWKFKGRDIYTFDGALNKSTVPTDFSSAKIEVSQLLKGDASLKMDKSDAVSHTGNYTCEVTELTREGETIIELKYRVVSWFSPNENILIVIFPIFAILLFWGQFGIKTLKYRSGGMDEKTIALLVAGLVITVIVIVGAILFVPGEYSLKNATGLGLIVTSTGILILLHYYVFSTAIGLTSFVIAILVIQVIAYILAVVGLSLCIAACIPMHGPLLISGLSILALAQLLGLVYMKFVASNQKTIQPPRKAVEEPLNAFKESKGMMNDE
Method in brief: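 First, His-tagged CD47 and Eu-labelled anti-His antibody met the compound for 30 min; next, site-specifically biotinylated SIRPalpha was added for 30 min; finally streptavidin-APC was added before reading the TR-FRET ratio.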

[3] = target: T1, Tyrosine-protein phosphatase non-receptor type substrate 1 (Homo sapiens) + Leukocyte surface antigen CD47 (Homo sapiens); assay: CD47-SIRPalpha protein protein interaction - HTRF assay qHTS validation (AID 1347058; active means well fitted curve in the direction sought with a large enough effect in the signal ratio, not every such curve was filed as active; the % refers to the signal ratio;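 further: recombinant soluble extracellular CD47 with His tag and biotinylated SIRPalpha domains; series mostly up to about 38 µM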)
Method in brief: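 TR-FRET read (Ch1/Ch2 ratio) of soluble extracellular CD47 and Avi-biotinylated SIRPalpha domains in PBS pH 7.4 with 0.05% IGEPAL; 7-point compound titration. Sequential 30 min room-temperature steps; non-biotinylated SIRPalpha as control inhibitor.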

[4] = target: T1, Tyrosine-protein phosphatase non-receptor type substrate 1 (Homo sapiens) + Leukocyte surface antigen CD47 (Homo sapiens); assay: CD47-SIRPalpha protein protein interaction - Alpha assay qHTS validation (AID 1347059);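 further: bead proximity luminescence from CD47 binding SIRPalpha after compound preincubation with SIRPalpha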
Method in brief: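 Binding is measured by AlphaScreen proximity: Ni-NTA acceptor beads capture His-CD47, streptavidin donor beads capture biotin-SIRPalpha. Each of three additions (SIRPalpha with compound, CD47, beads) incubates 30 min at room temperature protected from light.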

[5] = target: Parathyroid hormone/parathyroid hormone-related peptide receptor (Homo sapiens) (UniProt Q03431); assay: qHTS for PTHR1 Agonists: Optimization Screen against the NCGC LOPAC library (AID 1347079);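 further: GloSensor cAMP luminescence in HEK-293 GP2 cells expressing human PTHR1 with IBMX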
Sequence of Parathyroid hormone/parathyroid hormone-related peptide receptor (Homo sapiens) (Q03431 whole entry, looked up): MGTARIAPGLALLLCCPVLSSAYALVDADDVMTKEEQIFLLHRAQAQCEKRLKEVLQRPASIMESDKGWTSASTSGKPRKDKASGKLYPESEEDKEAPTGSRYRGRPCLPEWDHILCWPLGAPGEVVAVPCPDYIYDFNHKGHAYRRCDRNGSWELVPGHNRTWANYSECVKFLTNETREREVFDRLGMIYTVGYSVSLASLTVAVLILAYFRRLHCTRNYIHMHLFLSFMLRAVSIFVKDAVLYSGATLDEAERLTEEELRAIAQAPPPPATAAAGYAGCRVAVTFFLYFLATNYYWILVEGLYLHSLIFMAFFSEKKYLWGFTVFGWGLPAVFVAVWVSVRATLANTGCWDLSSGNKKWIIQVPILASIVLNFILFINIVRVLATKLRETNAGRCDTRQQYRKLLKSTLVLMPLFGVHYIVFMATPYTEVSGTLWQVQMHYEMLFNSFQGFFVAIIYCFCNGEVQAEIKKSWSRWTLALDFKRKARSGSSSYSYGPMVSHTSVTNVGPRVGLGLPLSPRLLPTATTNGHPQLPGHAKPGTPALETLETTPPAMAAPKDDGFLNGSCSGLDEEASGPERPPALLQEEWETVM
Method in brief: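 Compounds were tested across a qHTS titration. PTHR1-expressing GP2 cells report cAMP rises via GloSensor luminescence after 1 hr compound exposure at 37C with IBMX present.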

[6] = target: N-terminal Xaa-Pro-Lys N-methyltransferase 1 (Homo sapiens) (UniProt Q9BV86); assay: qHTS Assay for Inhibitors of N-terminal methyltransferase 1 (NTMT1): LOPAC validation of the NTMT1 SAHH-coupled ThioGlo3 Assay (AID 1347143);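 further: SAH from peptide methylation measured as thiol fluorescence via SAHH coupling and ThioGlo3; nearly all actives have a fitted effect of over 70% in size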; further: potency means the concentration at half of the fitted maximal effect
Sequence of N-terminal Xaa-Pro-Lys N-methyltransferase 1 (Homo sapiens) (Q9BV86 whole entry, looked up): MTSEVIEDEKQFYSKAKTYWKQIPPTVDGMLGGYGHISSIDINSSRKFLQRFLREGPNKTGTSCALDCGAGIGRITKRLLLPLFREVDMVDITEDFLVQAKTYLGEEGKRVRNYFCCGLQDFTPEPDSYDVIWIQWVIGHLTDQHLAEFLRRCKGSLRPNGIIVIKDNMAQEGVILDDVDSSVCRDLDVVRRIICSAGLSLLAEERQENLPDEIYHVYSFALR
Method in brief: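 Inhibition of NTMT1 methylation of peptide SPKRIA is followed by converting SAH with SAHH and labelling the released thiol with ThioGlo3. Plates are read at 340/450nm before and 30 min after reagent addition, both at room temperature.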

[7] = target: Furin (Homo sapiens) (UniProt P09958); assay: Furin counterscreen qHTS for Zika virus inhibitors (AID 1347149); further: nearly all actives have a fitted effect of over 70% in size; further: potency means the concentration at half of the fitted maximal effect
Sequence of Furin (Homo sapiens) (P09958 whole entry, looked up): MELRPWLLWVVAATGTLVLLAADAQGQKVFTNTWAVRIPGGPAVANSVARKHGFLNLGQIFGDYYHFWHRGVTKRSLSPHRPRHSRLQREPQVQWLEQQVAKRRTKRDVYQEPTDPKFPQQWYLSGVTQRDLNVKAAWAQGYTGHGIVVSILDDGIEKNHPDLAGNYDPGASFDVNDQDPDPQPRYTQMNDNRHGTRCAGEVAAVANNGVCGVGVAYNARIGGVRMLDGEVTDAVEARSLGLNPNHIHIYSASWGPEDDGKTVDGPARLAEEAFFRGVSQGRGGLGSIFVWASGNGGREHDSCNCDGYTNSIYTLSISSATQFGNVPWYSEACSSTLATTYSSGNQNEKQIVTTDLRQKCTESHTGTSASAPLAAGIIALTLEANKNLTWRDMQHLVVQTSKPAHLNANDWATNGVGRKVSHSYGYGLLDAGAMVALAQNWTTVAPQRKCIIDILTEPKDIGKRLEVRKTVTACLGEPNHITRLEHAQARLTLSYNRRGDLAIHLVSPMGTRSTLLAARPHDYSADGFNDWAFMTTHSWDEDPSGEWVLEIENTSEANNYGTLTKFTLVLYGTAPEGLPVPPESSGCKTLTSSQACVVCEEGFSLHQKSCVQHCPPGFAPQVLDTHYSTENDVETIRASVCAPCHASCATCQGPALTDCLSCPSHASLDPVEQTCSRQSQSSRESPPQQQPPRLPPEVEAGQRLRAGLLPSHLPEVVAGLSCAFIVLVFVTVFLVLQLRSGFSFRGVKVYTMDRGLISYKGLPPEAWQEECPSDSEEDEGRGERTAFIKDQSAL
Method in brief: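 Fluorogenic cleavage of BOC-RVRR-AMC (2 microM final, Km ~15 µM) was monitored (ex 340, em 450 nm) at 37C after 15 min RT preincubation of 5 nM furin with compounds in HEPES pH 7.0 buffer with CaCl2 and Triton X-100. Percent inhibition was fitted to a 4-parameter Hill curve.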

[8] = tested on: Zika virus NS2B-NS3 protease (unlinked); assay: Optimization of GU AMC qHTS for Zika virus inhibitors: Unlinked NS2B-NS3 protease assay (AID 1347151); further: nearly all actives have a fitted effect of over 80% in size; further: potency means the concentration at half of the fitted maximal effect
Method in brief: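 Fluorescence read-out (340 nm ex / 450 nm em) of AMC peptide cleavage, taken immediately and after 15 min at room temperature (~20% conversion). Enzyme was the unlinked NS2B–NS3 complex at 25 nM in Tris pH 8.0 buffer.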

[9] = tested on: Zika virus NS2B-NS3 protease (linked construct); assay: Confirmatory screen NINDS AMC qHTS for Zika virus inhibitors (AID 1347152); further: nearly all actives have a fitted effect of over 70% in size; further: potency means the concentration at half of the fitted maximal effect
Method in brief: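 Linked NS2B-NS3 1 nM, Tris pH 8.0/0.01% Tween 20; cpd 15 min RT dark; + Nle-KRR-AMC 10 µM (Km 18.3 µM); read 0 and 15 min, 340/450 nm; %inh vs controls, 4-param Hill.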

[10] = tested on: Zika virus NS2B-NS3 protease (unlinked complex); assay: Confirmatory screen GU AMC qHTS for Zika virus inhibitors (AID 1347153); further: nearly all actives have a fitted effect of over 70% in size
Method in brief: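 Unlinked NS2B-NS3 complex (25 nM) in 10 mM Tris-HCl pH 8.0, 0.01% Tween 20 preincubated 15 min with compound, then 10 microM Bz-Nle-KRR-AMC (Km 18.3 µM). Fluorescence change over 15 min, normalized, Hill-fitted.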

Measured: Potency

C[C@H]1CC2C3CCC4=CC(=O)C=C[C@]4(C)[C@@]3(Cl)[C@@H](O)C[C@]2(C)[C@@]1(O)C(=O)CO (stereo not given in full)
inactive: [1] | [2] | [3] | [4] | [5] | [6]

CC1=C(/C=C/C(C)=C/C=C/C(C)=C\C(=O)O)C(C)(C)CCC1
inactive: [1] | [2] | [3] | [4]

N=C(N)c1ccc(N)cc1
inactive: [1] | [2] | [3] | [4] | [5]

O=C(O)c1cc(=O)cc(C(=O)O)[nH]1
inactive: [1] | [2] | [3] | [4] | [5] | [6]

CC1C(=O)N(C)C(=O)c2nc[nH]c21 (stereo not given)
inactive: [1] | [2] | [3] | [4] | [5] | [6]

COc1ccc(C(=O)NCc2cccnc2)cc1C(=O)NCc1cccnc1
inactive: [1] | [2] | [3] | [4] | [5] | [6]

COc1cc2c(CCNC(C)=O)c[nH]c2cc1O
active: [7] 27.1 µM | [8] 26.7 µM
inactive: all other assays above

COC(=O)C(N)Cc1ccc(Cl)cc1 (stereo not given)
not listed: [7] | [9] | [10]
inactive: all other assays above

N=C(N)c1ccc(OCCCCCOc2ccc(C(=N)N)cc2)cc1 (tested in a mixture with another compound)
inactive: [1] | [2] | [3] | [4] | [5]
active: [6] 20 µM

C=CCN1CCc2c(cc(O)c(O)c2Br)[C@@H](c2ccccc2)C1
active: [6] 35.5 µM | [8] 18.9 µM
inactive: all other assays above

CCN(CC)CCCCCCCCOC(=O)c1cc(OC)c(OC)c(OC)c1
inactive: [1] | [2] | [3] | [4] | [5]

N=C(N)SCCN
inactive: [1] | [2] | [3] | [4] | [5] | [6]

O=C(O)C1CCNCC1
inactive: [1] | [2] | [3] | [4] | [5] | [6]

CC(C)[C@@H]1CC[C@@H](C)C[C@@H]1P(=O)(c1ccccc1)c1ccccc1
not listed: [7] | [9] | [10]
inactive: all other assays above

N[C@H]1CONC1=O
inactive: [1] | [2] | [3] | [4] | [5] | [6]

CCCC[C@@]1(C2CCCC2)Cc2cc(OCC(=O)O)c(Cl)c(Cl)c2C1=O
not listed: [8] | [9] | [10]
inactive: all other assays above

N[C@H](C(=O)O)[C@H](Cc1ccccc1)C(=O)O
inactive: [1] | [2] | [3] | [4] | [5] | [6]

CC(N)=O
inactive: [1] | [2] | [3] | [4] | [5] | [6]

C#CC(N)CCC(=O)O (stereo not given)
not listed: [7] | [9] | [10]
inactive: all other assays above

CCn1c(=O)[nH]c2cc(Cl)c(Cl)cc21
inactive: [1] | [2] | [3] | [4] | [5] | [6]

CCCOC(=O)c1c(-c2ccccc2)nc(CC)c(C(=O)SCC)c1CCC
inactive: [1] | [2] | [3] | [4] | [5] | [6]

NC(C(=O)N[C@@H]1C(=O)N2C(C(=O)O)=C(Cl)CS[C@H]12)c1ccccc1 (stereo not given in full)
inactive: [1] | [2] | [3] | [4] | [5] | [6]

NC(=O)CNCCC(c1ccccc1)c1ccccc1
inactive: [1] | [2] | [3] | [4] | [5] | [6]

Clc1nccc2c1ccc1ccccc12
active: [6] 50.1 µM
inactive: [1] | [2] | [3] | [4] | [5]

c1ccc2c(c1)CCC[C@H]2Nc1nc2ccccc2[nH]1
inactive: [1] | [2] | [3] | [4] | [5] | [6]

O=C1C2C=CC=CC2=NC(=S)N1CCN1CCC(=C(c2ccc(F)cc2)c2ccc(F)cc2)CC1 (stereo not given)
inactive: [1] | [2] | [3] | [4] | [5] | [6]

COc1cc(CNC(=O)CCCCCCC(C)C)ccc1O
inactive: [1] | [2] | [3] | [4] | [5]

CCCCC[C@H](CC(=O)NO)C(=O)N[C@H](C(=O)N1CCC[C@H]1CO)C(C)C
not listed: [7] | [9] | [10]
inactive: all other assays above

Nc1ncnc2c1ncn2C1CCCC1
not listed: [7] | [9] | [10]
inactive: all other assays above

NCCC1CCCC(CCN)N1 (stereo not given)
not listed: [7] | [9] | [10]
inactive: all other assays above

O=c1[nH]c2cc(Cl)ccc2c(O)c1-c1ccc(Oc2ccccc2)cc1
inactive: [1] | [2] | [3] | [4] | [5] | [6]

NC1(C(=O)O)CCc2cc(C(=O)O)ccc21 (stereo not given)
inactive: [1] | [2] | [3] | [4] | [5]
active: [6] 50.1 µM

NC1C=CC=C(C(=O)O)C1 (stereo not given)
not listed: [7] | [9] | [10]
inactive: all other assays above

NC(=O)c1cc[n+](CC2=C(C(=O)O)N3C(=O)[C@@H](NC(=O)[C@@H](c4ccccc4)S(=O)(=O)[O-])[C@H]3SC2)cc1
not listed: [7] | [9] | [10]
inactive: all other assays above

NCCCCN
not listed: [7] | [9] | [10]
inactive: all other assays above

CNC(=O)c1cc2c(cn1)[nH]c1ccccc12
active: [6] 56.2 µM | [7] 24.1 µM | [8] 26.7 µM | [9] 24.1 µM
inactive: all other assays above

COc1ccc2c(c1)c(CC(=O)O)c(C)n2Cc1ccc(Cl)cc1
inactive: [1] | [2] | [3] | [4] | [5]

Brc1c(Br)c(Br)c2[nH]cnc2c1Br
active: [6] 50.1 µM
inactive: [1] | [2] | [3] | [4] | [5]

NC(N)=NC(N)=Nc1ccccc1
not listed: [7] | [9] | [10]
inactive: all other assays above

C[C@@]1(C2CCCC2)Cc2cc(OCC(=O)O)c(Cl)c(Cl)c2C1=O
not listed: [7] | [9] | [10]
inactive: all other assays above

NC(Cc1cccc(-c2ccccc2CP(=O)(O)O)c1)C(=O)O (stereo not given)
not listed: [7] | [9] | [10]
inactive: all other assays above

NC1(C(=O)O)CCCCC1
not listed: [7] | [9] | [10]
inactive: all other assays above

OCC1NCC(O)C(O)C1O (stereo not given)
not listed: [7] | [9] | [10]
inactive: all other assays above

N[C@@H](Cc1ccc(F)cc1)C(=O)O
not listed: [7] | [9] | [10]
inactive: all other assays above

CCCCCCCCCCC/C=C\C(C)(C)/C=C\CCCC(=O)O
active: [8] 6.7 µM
not listed: [7] | [9] | [10]
inactive: all other assays above

OC[C@H]1O[C@@H](n2cnc3cncnc32)[C@H](O)[C@@H]1O
active: [6] 3.16 µM
not listed: [7] | [9] | [10]
inactive: all other assays above

NOCC(=O)O
not listed: [7] | [9] | [10]
inactive: all other assays above

NC(N)=N[C@@H](CCC(=O)O)C(=O)O
not listed: [7] | [9] | [10]
inactive: all other assays above

CCCn1c(=O)c(C)cn2nc(N)nc12
inactive: [1] | [2] | [3] | [4] | [5]
active: [6] 39.8 µM | [8] 29.9 µM

CCCCCCC(=O)OC1CC(C)(C)NC(C)(C)C1
not listed: [7] | [9] | [10]
inactive: all other assays above

C[C@](Cc1ccc(O)c(O)c1)(NN)C(=O)O
active: [6] 39.8 µM
not listed: [7] | [9] | [10]
inactive: all other assays above

NC1CONC1=O (stereo not given)
not listed: [7] | [9] | [10]
inactive: all other assays above

CNc1ncnc2c1ncn2[C@H]1C[C@H](OP(=O)(O)O)[C@@H](COP(=O)(O)O)O1
not listed: [7] | [9] | [10]
inactive: all other assays above

Cc1cc2c(cc1Cl)N(C(=O)Nc1ccnc3ccccc13)CC2
not listed: [7] | [9] | [10]
inactive: all other assays above

COc1cc([C@@H]2c3cc4c(cc3[C@H](O)C3COC(=O)[C@@H]32)OCO4)cc(OC)c1OC (stereo not given in full)
not listed: [7] | [9] | [10]
inactive: all other assays above

CN(CC[C@@H](Oc1ccc(C(F)(F)F)cc1)c1ccccc1)CC(=O)O
not listed: [7] | [9] | [10]
inactive: all other assays above

Cn1cc(C(=O)OCC2CCN(CCNS(C)(=O)=O)CC2)c2ccccc21
not listed: [7] | [9] | [10]
inactive: all other assays above

CSC(=N)N
not listed: [7] | [9] | [10]
inactive: all other assays above

CCSC(=N)N
not listed: [7] | [9] | [10]
inactive: all other assays above

OC[C@H]1O[C@H](n2cnc3c(N[C@H]4CCC[C@@H]4O)ncnc32)[C@H](O)[C@@H]1O
not listed: [7] | [9] | [10]
inactive: all other assays above

Cn1ccnc1
not listed: [7] | [9] | [10]
inactive: all other assays above

Reference: PubChem BioAssay (NCATS)
